In PubChem BioAssay (Tox21):
Inconclusive results are not listed. Active and inactive are the calls of the source. Unless noted, the call rests on the fitted dose curve; in most records, active means well fitted curve in the direction sought with a large enough effect in the repeat runs; inconclusive means weak or mixed curves; inactive means no such curve, though single readings can be large; an effect the other way counts as inactive or inconclusive.

Tests used:
[1] = qHTS assay to identify small molecule antagonists of the thyroid receptor (TR) signaling pathway - cell viability counter screen (AID 743064); further: nearly all actives have a fitted effect of over 50% in size; further: potency means the concentration at half of the fitted maximal effect
In short: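 Counter screen for cytotoxicity: compound plus T3 (1 nM final) on GH3.TRE-Luc cells, 23.5 h at 37 °C, then fluorescence viability readout with CellTiter-Fluor.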

[2] = qHTS assay to identify small molecule antagonists of the thyroid receptor (TR) signaling pathway (AID 743065); further: nearly all actives have a fitted effect of over 55% in size; further: potency means the concentration at half of the fitted maximal effect
In short: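 GH3.TRE-Luc rat pituitary cells carrying two TR response elements driving luciferase were plated for 4 h, given compound plus 1 nM T3 (final), and incubated 23.5 h at 37 C. ONE-Glo luminescence measured reporter inhibition; CellTiter-Fluor fluorescence tracked cytotoxicity.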

[3] = tested on: thyroid hormone receptor (rat, GH3 cells); test: qHTS assay to identify small molecule agonists of the thyroid receptor (TR) signaling pathway (AID 743066; calls by dose curve; further: on the % scale 0 is the no-effect control and ±100 the full control effect)
[4] = qHTS assay to identify small molecule antagonists of the estrogen receptor alpha (ER-alpha) signaling pathway - cell viability counter screen (AID 743074; calls by dose curve;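 further: HEK293 cells carrying ER-alpha-UAS-bla reporter stimulated with 17beta-estradiol; on the % scale 0 is the no-effect control and ±100 the full control effect; nearly all actives have a fitted effect of over 45% in size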)
[5] = qHTS assay to identify small molecule antagonists of the estrogen receptor alpha (ER-alpha) signaling pathway using the BG1 cell line - cell viability counter screen (AID 743081);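 further: compound given together with 17beta-estradiol as the ER stimulus; series mostly up to about 70 µM; on the % scale 0 is the no-effect control and ±100 the full control effect; nearly all actives have a fitted effect of over 45% in size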
Aromatase (Homo sapiens) = Aromatase (Homo sapiens) (UniProt P11511); test: qHTS assay to identify aromatase inhibitors (AID 743083); further: nearly all actives have a fitted effect of over 55% in size; further: potency means the concentration at half of the fitted maximal effect
Chain of Aromatase (Homo sapiens) (P11511 whole entry, looked up): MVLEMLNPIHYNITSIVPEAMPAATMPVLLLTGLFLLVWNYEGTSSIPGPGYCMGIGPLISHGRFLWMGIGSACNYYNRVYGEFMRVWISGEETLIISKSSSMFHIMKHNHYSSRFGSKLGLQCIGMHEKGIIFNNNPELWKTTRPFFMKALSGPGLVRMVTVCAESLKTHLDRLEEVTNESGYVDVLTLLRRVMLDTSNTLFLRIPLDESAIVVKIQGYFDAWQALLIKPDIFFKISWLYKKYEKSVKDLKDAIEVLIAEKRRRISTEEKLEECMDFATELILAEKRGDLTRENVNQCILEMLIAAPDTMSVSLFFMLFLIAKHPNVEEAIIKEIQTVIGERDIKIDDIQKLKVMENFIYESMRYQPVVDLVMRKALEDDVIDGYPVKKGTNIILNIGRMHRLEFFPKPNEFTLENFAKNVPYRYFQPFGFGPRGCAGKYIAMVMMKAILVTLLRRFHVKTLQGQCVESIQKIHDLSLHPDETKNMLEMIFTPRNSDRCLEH

[6] = qHTS assay to identify aromatase inhibitors - cell viability counter screen (AID 743084);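 further: cells stimulated with testosterone during compound exposure; on the % scale 0 is the no-effect control and ±100 the full control effect; nearly all actives have a fitted effect of over 55% in size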
[7] = target: Aryl hydrocarbon receptor (Homo sapiens) (UniProt P35869); test: qHTS assay to identify small molecule that activate the aryl hydrocarbon receptor (AhR) signaling pathway (AID 743085);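 further: HG2L7.5c1 human HepG2 liver cells with stably integrated DRE-driven firefly reporter; series mostly up to about 70 µM; on the % scale 0 is the no-effect control and ±100 the full control effect; nearly all actives have a fitted effect of over 15% in size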
Chain of Aryl hydrocarbon receptor (Homo sapiens) (P35869 whole entry, looked up): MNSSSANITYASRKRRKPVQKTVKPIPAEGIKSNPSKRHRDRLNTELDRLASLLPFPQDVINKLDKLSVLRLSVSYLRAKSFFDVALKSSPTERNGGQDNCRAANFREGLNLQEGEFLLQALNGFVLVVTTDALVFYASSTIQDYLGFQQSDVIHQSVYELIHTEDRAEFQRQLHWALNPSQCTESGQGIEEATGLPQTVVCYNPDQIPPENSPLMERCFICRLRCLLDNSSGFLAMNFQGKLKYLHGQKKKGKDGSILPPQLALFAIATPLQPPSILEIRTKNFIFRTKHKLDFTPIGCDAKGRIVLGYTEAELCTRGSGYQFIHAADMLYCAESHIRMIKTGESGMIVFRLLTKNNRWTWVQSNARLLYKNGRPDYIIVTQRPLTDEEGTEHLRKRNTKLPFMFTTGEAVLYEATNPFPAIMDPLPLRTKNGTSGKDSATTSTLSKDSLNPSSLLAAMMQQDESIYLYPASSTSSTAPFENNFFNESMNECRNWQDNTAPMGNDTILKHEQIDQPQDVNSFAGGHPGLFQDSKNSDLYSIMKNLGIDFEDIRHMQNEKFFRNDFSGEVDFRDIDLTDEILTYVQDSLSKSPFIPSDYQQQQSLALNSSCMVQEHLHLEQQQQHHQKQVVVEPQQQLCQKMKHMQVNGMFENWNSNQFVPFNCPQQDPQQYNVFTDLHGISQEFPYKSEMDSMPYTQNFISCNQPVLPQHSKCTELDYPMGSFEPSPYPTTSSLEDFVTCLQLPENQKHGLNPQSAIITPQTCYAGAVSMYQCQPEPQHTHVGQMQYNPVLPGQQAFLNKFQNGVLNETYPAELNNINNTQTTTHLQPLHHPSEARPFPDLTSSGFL
In short: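 Measured in HG2L7.5c1 cells: CellTiter-Fluor signal (30 min incubation, 37C) for viability, then luciferase luminescence (30 min, room temperature). Compound contact time was 24 h at 37C, following a 5 h pre-incubation.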

[8] = qHTS assay to identify small molecule that activate the aryl hydrocarbon receptor (AhR) signaling pathway - cell viability counter screen (AID 743086);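 further: HepG2 liver cells carrying the AhR DRE luciferase reporter; series mostly up to about 70 µM; on the % scale 0 is the no-effect control and ±100 the full control effect; nearly all actives have a fitted effect of over 45% in size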
In short: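 HepG2-AhR-luc (HG2L7.5c1) cells, 4000/well, were preincubated 5 h at 37C, exposed to compound in qHTS format for 24 hr at 37C, then given CellTiter-Fluor for 30 min; viability was read as fluorescence in the reporter wells.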

[9] = target: Peroxisome proliferator-activated receptor gamma (Homo sapiens) (UniProt P37231); test: qHTS assay to identify small molecule agonists of the peroxisome proliferator-activated receptor gamma (PPARg) signaling pathway (AID 743094; active means well fitted activation curve with a large enough effect in the signal ratio in the repeat runs, not every such curve was filed as active; the % refers to the signal ratio; further: on the % scale 0 is the no-effect control and ±100 the full control effect)
Chain of Peroxisome proliferator-activated receptor gamma (Homo sapiens) (P37231 whole entry, looked up): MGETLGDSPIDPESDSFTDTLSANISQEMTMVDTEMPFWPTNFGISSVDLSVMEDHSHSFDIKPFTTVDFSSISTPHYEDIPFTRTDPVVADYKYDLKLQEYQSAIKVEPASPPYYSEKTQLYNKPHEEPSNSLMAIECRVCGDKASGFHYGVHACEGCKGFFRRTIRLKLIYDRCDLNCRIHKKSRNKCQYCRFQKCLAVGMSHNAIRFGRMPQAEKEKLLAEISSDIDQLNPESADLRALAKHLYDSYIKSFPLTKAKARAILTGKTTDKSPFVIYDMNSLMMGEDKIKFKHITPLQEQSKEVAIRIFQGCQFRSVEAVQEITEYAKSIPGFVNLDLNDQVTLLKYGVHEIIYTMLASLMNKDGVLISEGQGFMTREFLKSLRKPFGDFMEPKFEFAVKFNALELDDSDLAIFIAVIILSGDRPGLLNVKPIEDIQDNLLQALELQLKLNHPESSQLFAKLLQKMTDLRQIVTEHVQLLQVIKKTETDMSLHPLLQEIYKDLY
In short: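 GeneBLAzer PPARg UAS-bla HEK293H cells were plated, rested 5 h, then exposed to compounds for 17 h at 37C. Beta-lactamase activity was read by LiveBLAzer B/G FRET substrate fluorescence after 1 h at room temperature.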

[10] = target: Peroxisome proliferator-activated receptor gamma (Homo sapiens) (UniProt P37231); test: qHTS assay to identify small molecule antagonists of the peroxisome proliferator-activated receptor gamma (PPARg) signaling pathway (AID 743191; calls by dose curve; further: series mostly up to about 63 µM; on the % scale 0 is the no-effect control and ±100 the full control effect; nearly all actives have a fitted effect of over 30% in size)
In short: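 GeneBLAzer PPARg UAS-bla HEK293H cells carrying a UAS-driven beta-lactamase reporter were plated at 3000 cells/well, preincubated 5 h at 37C, then given compound for 17 h at 37C; LiveBLAzer B/G FRET substrate was read after 1 h at room temperature.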

[11] = qHTS assay to identify small molecule antagonists of the peroxisome proliferator-activated receptor gamma (PPARg) signaling pathway - cell viability counter screen (AID 743194); further: on the % scale 0 is the no-effect control and ±100 the full control effect; nearly all actives have a fitted effect of over 55% in size
In short: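 PPARg-UAS-bla HEK293H cells were plated, rested 5 h at 37 C, then treated with compounds plus rosiglitazone (50 nM final) for 17 h at 37 C; viability was then read by CellTiter-Glo luminescence after 30 min at room temperature.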

[12] = qHTS assay for small molecule agonists of the antioxidant response element (ARE) signaling pathway (AID 743202; active means well fitted activation curve with a large enough effect in the signal ratio in the repeat runs, not every such curve was filed as active; the % refers to the signal ratio; further: on the % scale 0 is the no-effect control and ±100 the full control effect)
In short: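 Compounds delivered in DMSO to ARE-bla HepG2 cells (2,000 cells/well, pre-incubated 5 h) and left 16 h at 37 C. LiveBLAzer B/G FRET substrate then added for 2 h at RT before fluorescence reading.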

[13] = qHTS assay for small molecule agonists of the antioxidant response element (ARE) signaling pathway - cell viability counter screen (AID 743203; calls by dose curve)
In short: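 ARE-bla HepG2 cells were plated, rested 5 h at 37C/5% CO2, then exposed to compounds in DMSO for 16 h. Viability was read as CellTiter-Glo luminescence after 30 min at room temperature, in the same wells as the ARE screen.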

[14] = qHTS assay for small molecule activators of the heat shock response signaling pathway - cell viability counter screen (AID 743209); further: on the % scale 0 is the no-effect control and ±100 the full control effect; nearly all actives have a fitted effect of over 50% in size
In short: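 HSE-bla HeLa cells plated overnight, then exposed to Tox21 compounds (23 nL in DMSO) for 5 h at 37 C. After the bla reporter read, CellTiter-Glo was added in the same wells and luminescence read after 30 min at room temperature.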

[15] = target: Estrogen receptor (Homo sapiens) (UniProt P03372); test: qHTS assay to identify small molecule agonists of the estrogen receptor alpha (ER-alpha) signaling pathway using the BG1 cell line (AID 743079); further: potency means the concentration at half of the fitted maximal effect; nearly all actives have a fitted effect of over 20% in size
Chain of Estrogen receptor (Homo sapiens) (P03372 whole entry, looked up): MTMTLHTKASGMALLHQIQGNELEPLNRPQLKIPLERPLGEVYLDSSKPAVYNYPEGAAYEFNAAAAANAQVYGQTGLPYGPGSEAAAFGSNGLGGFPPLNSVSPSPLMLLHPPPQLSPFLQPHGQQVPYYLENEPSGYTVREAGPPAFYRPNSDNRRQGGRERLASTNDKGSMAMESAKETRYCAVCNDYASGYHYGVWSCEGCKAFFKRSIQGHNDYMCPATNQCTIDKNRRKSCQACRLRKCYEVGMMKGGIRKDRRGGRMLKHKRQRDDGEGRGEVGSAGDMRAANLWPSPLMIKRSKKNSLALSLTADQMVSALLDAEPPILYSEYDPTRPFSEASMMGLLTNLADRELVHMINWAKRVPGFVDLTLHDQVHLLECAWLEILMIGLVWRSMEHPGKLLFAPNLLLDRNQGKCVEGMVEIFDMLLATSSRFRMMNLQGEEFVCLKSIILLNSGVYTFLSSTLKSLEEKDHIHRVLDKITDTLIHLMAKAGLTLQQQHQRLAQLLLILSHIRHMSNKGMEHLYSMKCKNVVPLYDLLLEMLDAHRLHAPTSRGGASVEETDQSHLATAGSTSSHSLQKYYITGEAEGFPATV

[16] = qHTS assay for small molecule activators of the heat shock response signaling pathway (AID 743210; active means well fitted activation curve with a large enough effect in the signal ratio in the repeat runs, with a control signal flat, not every such curve was filed as active; the % refers to the signal ratio;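 further: HeLa cells with beta-lactamase reporter driven by heat shock elements; series mostly up to about 63 µM; on the % scale 0 is the no-effect control and ±100 the full control effect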)
In short: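 Reporter gene assay: HeLa cells stably bearing an HSE-bla construct, compound treatment 5 h at 37 C, LiveBLAzer substrate 2.5 h at RT, fluorescence intensity.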

[17] = target: Estrogen receptor (Homo sapiens) (UniProt P03372); test: qHTS assay to identify small molecule agonists of the estrogen receptor alpha (ER-alpha) signaling pathway (AID 743075; calls by dose curve)

CCCC[C@H]1CN(CC2CCOCC2)C(=O)OC12CCN(C1(C)CCN(C(=O)c3c(C)ncnc3C)CC1)CC2
inactive: Potency [1] | Potency [2] | Potency [3] | outcome [4] | Potency [5] | Potency (Aromatase (Homo sapiens)) | Potency [6] | Potency [7] | Potency [8] | Potency [9] | Potency [10] | Potency [11] | Potency [12] | Potency [13] | Potency [14]

O=C(NS(=O)(=O)/C=C/c1cccs1)c1ccc(F)cc1Br
inactive: Potency [1] | Potency [2] | Potency [3] | outcome [4] | Potency [5] | Potency (Aromatase (Homo sapiens)) | Potency [6] | Potency [8] | Potency [10] | Potency [11] | Potency [13] | Potency [14] | outcome [16]
active: Potency [15] 68.6 µM

NCc1ccccc1
inactive: Potency [1] | Potency [2] | Potency [3] | outcome [4] | Potency [5] | Potency [8] | Potency [12] | Potency [13] | Potency [14] | outcome [16]

Nc1nc(CC(=O)O)cs1
inactive: Potency [1] | Potency [2] | Potency [3] | outcome [4] | Potency [5] | Potency (Aromatase (Homo sapiens)) | Potency [6] | Potency [8] | Potency [9] | Potency [10] | Potency [11] | Potency [12] | Potency [13] | Potency [14] | outcome [16]

N#Cc1c(F)cccc1F
inactive: Potency [1] | Potency [2] | Potency [3] | outcome [4] | Potency [5] | Potency (Aromatase (Homo sapiens)) | Potency [6] | Potency [7] | Potency [8] | Potency [9] | Potency [12] | Potency [13] | Potency [14] | outcome [16]

NC(=S)N/N=C/c1cccnc1
inactive: Potency [1] | Potency [2] | Potency [3] | outcome [4] | Potency [5] | Potency (Aromatase (Homo sapiens)) | Potency [6] | Potency [7] | Potency [8] | Potency [9] | Potency [12] | Potency [13] | Potency [14] | outcome [16]

CC(=O)Nc1ccc(/C=N/NC(N)=S)cc1
inactive: Potency [1] | Potency [2] | Potency [3] | outcome [4] | Potency [5] | Potency (Aromatase (Homo sapiens)) | Potency [6] | Potency [7] | Potency [8] | Potency [9] | Potency [10] | Potency [11] | Potency [12] | Potency [13] | Potency [14] | outcome [16]

CCN(CCO)CCCC(C)Nc1ccnc2cc(Cl)ccc12 (stereo not given)
inactive: Potency [1] | Potency [2] | Potency [3] | outcome [4] | Potency [5] | Potency (Aromatase (Homo sapiens)) | Potency [6] | Potency [7] | Potency [8] | Potency [9] | ratio activity, negative = inhibition [10] -5.98% [at 5.95 µM] | activity change, negative = cytotoxicity [11] 0.825% [at 5.95 µM] | activation [12] -5.09% [at 8.36 µM] | viability change, negative = cytotoxic [13] -9.02% [at 8.36 µM] | activity change, negative = cytotoxicity [14] -18.6% [at 5.95 µM] | activation [16] -0.125% [at 5.95 µM]

CCCCCC/C=C/C=O
inactive: Potency [1] | Potency [2] | Potency [3] | outcome [4] | Potency [5] | Potency (Aromatase (Homo sapiens)) | Potency [6] | Potency [8] | Potency [9] | Potency [11] | Potency [12] | Potency [13] | Potency [14]

O=C(/C=C/c1ccc(O)c(O)c1)O[C@@H]1C[C@](O)(C(=O)O)C[C@@H](O)[C@H]1O
inactive: Potency [1] | Potency [2] | Potency [3] | outcome [4] | Potency [5] | Potency [8] | Potency [11] | Potency [13] | Potency [14] | outcome [16]

CC(C)=CCCC(C)CC=O (stereo not given)
inactive: Potency [1] | Potency [2] | Potency [3] | outcome [4] | Potency [5] | Potency [6] | Potency [7] | Potency [8] | Potency [9] | Potency [11] | Potency [12] | Potency [13] | Potency [14]

COc1ccccc1OC(=O)Oc1ccccc1OC
inactive: Potency [1] | Potency [2] | Potency [3] | outcome [4] | Potency [5] | Potency (Aromatase (Homo sapiens)) | Potency [6] | Potency [7] | Potency [8] | Potency [9] | Potency [12] | Potency [13] | Potency [14] | outcome [16]

CC[C@]12CCCN3CCc4c(n(c5ccccc45)C(=O)C1)[C@@H]32
inactive: Potency [3] | outcome [4] | Potency [5] | Potency [6] | Potency [9] | Potency [11] | Potency [12] | Potency [13] | Potency [14] | outcome [16]
active: Potency [1] 8.04 µM | Potency [2] 7.17 µM | Potency (Aromatase (Homo sapiens)) 11.4 µM

Cc1ccc(O)c([C@H](CCN(C(C)C)C(C)C)c2ccccc2)c1
inactive: Potency [3] | outcome [4] | Potency [5] | Potency (Aromatase (Homo sapiens)) | Potency [6] | Potency [8] | Potency [9] | Potency [11] | Potency [13] | Potency [14] | outcome [16]
active: Potency [1] 11.9 µM | Potency [2] 26.6 µM

O=CNc1ccccc1
inactive: Potency [1] | Potency [2] | Potency [3] | outcome [4] | Potency [5] | Potency (Aromatase (Homo sapiens)) | Potency [7] | Potency [8] | Potency [9] | Potency [11] | Potency [12] | Potency [13] | Potency [14] | outcome [16]

O=C(O)c1cccc(N(Cc2cccnc2)c2ccc(OC(F)F)c(OC(F)F)c2)c1
inactive: Potency [1] | Potency [2] | Potency [3] | outcome [4] | Potency [5] | Potency [6] | Potency [8] | Potency [11] | Potency [13] | Potency [14] | outcome [16]

CC(=O)[C@@]1(O)CC[C@H]2[C@@H]3C[C@H](C)C4=CC(=O)CC[C@]4(C)[C@H]3CC[C@@]21C
active: Potency [2] 11.9 µM
inactive: Potency [1] | Potency [3] | outcome [4] | Potency [17] | Potency [5] | Potency (Aromatase (Homo sapiens)) | Potency [6] | Potency [7] | Potency [8] | Potency [9] | Potency [11] | Potency [13] | Potency [14] | outcome [16]
